# Experimental data as given in PubChem BioAssay (Tox21).
# Inconclusive results are not listed. Entries that show only a call come without a potency. Values without a mark were called inactive. Calls of active or inactive are those of the source. Calls follow the shape of the dose curve; as a rule, active = well fitted curve in the direction sought with a large enough effect in the repeat runs; inconclusive = weak or mixed curves; inactive = no such curve, though single readings can be large; an effect the other way counts as inactive or inconclusive.
# Legend:
# [1] = target: Cytochrome P450 2C19 (Homo sapiens) (UniProt P33261); assay: Cytochrome P450 Family 2 Subfamily C Member 19 (CYP2C19) small molecule antagonists: luciferase reporter qHTS assay (AID 1671197); also: nearly all actives have a fitted effect of over 65% in size; as to activity change, negative = inhibition: series mostly up to about 120 µM
# Procedure, shortened: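 Light output is proportional to CYP2C19 activity: proluciferin substrate is converted to luciferin, then detected by a luciferin detection reagent that also stops the 1 h, 37C NADPH-driven reaction. Ketoconazole serves as positive control.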
# [2] = target: Cytochrome P450 2C9 (Homo sapiens) (UniProt P11712); assay: Cytochrome P450 Family 2 Subfamily C Member 9 (CYP2C9) small molecule antagonists: luciferase reporter qHTS assay (AID 1671198); also: nearly all actives have a fitted effect of over 50% in size; as to activity change, negative = inhibition: series mostly up to about 120 µM
# Procedure, shortened: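 Enzyme-substrate mix preincubated with compound 10 min at room temperature; reaction started with NADPH regeneration solution, 1 h 37C. Luminescent luciferin product read after 20 min detection reagent.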
# [3] = target: Cytochrome P450 1A2 (Homo sapiens) (UniProt P05177); assay: Cytochrome P450 Family 1 Subfamily A Member 2 (CYP1A2) small molecule antagonists: luciferase reporter qHTS assay (AID 1671199); also: nearly all actives have a fitted effect of over 50% in size; as to activity change, negative = inhibition: series mostly up to about 120 µM
# Procedure, shortened: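 Human CYP1A2 activity measured with a P450-Glo proluciferin substrate; compounds in DMSO preincubated 10 min at room temperature with enzyme-substrate mix, then NADPH regeneration system added for 1 h. Luciferin detection reagent, 20 min, luminescence read.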
# [4] = target: Voltage-gated inwardly rectifying potassium channel KCNH2 (Homo sapiens) (UniProt Q12809); assay: Human Ether-a-go-go-Related Gene (hERG) channel small molecule antagonists: fluorescence cell-based qHTS assay (AID 1671200); also: nearly all actives have a fitted effect of over 50% in size;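 as to activity change, negative = inhibition: hERG-expressing U2OS cells given a thallium stimulus after FluxOR II dye loading; series mostly up to about 77 µM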
# Procedure, shortened: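 Measured: Tl+ flux via fluorescence (480/540 nm) in hERG-expressing U2OS cells after 1 h dye loading at room temperature.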
# [5] = target: Cytochrome P450 3A4 (Homo sapiens) (UniProt P08684); assay: Cytochrome P450 Family 3 Subfamily A Member 4 (CYP3A4) small molecule antagonists: luciferase reporter qHTS assay (AID 1671201); also: nearly all actives have a fitted effect of over 50% in size; as to activity change, negative = inhibition: series mostly up to about 120 µM
# Procedure, shortened: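 Setup: enzyme-substrate mix, compound pin transfer, 10 min RT. Reaction: NADPH regeneration solution, 1 h RT. Readout: detection reagent stops turnover, luminescence measured after 20 min, expressed in relative luminescence units.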
# [6] = target: Cytochrome P450 2D6 (Homo sapiens) (UniProt P10635); assay: Cytochrome P450 Family 2 Subfamily D Member 6 (CYP2D6) small molecule antagonists: luciferase reporter qHTS assay (AID 1671196); also: nearly all actives have a fitted effect of over 50% in size; as to activity change, negative = inhibition: series mostly up to about 120 µM
# Procedure, shortened: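 CYP2D6 enzyme–substrate mix was held with compound for 10 min at room temperature, then NADPH regeneration solution was added and the reaction ran 1 h at room temperature. Luciferin product was detected by luminescence after 20 min with detection reagent.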
# Potency is read from the fitted curve at half-maximal effect.
# Cytochrome P450 1A2 (Homo sapiens), sequence (P05177 whole entry, looked up): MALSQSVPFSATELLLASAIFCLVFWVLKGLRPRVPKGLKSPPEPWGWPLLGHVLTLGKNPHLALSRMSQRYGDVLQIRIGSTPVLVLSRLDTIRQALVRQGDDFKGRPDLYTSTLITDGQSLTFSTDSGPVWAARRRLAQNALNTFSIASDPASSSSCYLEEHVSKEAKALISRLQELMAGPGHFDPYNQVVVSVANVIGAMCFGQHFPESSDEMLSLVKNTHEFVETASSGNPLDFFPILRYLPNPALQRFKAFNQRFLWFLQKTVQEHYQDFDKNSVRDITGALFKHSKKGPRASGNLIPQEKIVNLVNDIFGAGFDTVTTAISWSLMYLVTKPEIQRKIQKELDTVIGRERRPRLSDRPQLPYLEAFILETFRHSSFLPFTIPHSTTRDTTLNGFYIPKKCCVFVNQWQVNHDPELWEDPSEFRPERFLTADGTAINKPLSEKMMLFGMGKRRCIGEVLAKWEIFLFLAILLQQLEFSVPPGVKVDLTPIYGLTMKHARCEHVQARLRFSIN
# Cytochrome P450 2D6 (Homo sapiens), sequence (P10635 whole entry, looked up): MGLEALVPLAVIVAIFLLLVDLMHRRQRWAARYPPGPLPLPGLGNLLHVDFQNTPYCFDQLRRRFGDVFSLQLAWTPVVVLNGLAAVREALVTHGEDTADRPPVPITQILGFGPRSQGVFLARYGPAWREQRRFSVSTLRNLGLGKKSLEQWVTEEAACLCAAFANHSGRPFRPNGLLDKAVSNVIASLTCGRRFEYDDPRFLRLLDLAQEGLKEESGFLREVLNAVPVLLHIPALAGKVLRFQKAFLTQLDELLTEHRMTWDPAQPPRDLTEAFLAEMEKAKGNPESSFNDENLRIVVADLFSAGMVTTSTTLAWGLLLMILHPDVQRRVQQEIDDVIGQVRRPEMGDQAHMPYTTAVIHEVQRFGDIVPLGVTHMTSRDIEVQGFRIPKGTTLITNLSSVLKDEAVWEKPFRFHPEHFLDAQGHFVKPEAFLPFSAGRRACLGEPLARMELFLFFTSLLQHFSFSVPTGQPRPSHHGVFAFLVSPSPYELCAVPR
# Cytochrome P450 3A4 (Homo sapiens), sequence (P08684 whole entry, looked up): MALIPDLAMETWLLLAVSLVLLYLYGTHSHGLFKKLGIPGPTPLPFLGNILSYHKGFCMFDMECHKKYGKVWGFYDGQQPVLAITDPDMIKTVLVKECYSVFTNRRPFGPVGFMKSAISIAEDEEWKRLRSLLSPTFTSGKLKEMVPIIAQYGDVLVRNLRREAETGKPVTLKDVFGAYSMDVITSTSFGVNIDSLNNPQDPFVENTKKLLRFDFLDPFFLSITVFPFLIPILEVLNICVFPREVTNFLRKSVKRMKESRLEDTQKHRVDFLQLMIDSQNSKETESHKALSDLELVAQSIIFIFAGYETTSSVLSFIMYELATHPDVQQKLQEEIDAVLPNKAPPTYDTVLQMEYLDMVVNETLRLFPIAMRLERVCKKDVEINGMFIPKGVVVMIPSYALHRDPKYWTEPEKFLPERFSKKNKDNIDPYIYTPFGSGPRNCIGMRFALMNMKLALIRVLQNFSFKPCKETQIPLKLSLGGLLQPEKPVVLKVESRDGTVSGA
# Cytochrome P450 2C19 (Homo sapiens), sequence (P33261 whole entry, looked up): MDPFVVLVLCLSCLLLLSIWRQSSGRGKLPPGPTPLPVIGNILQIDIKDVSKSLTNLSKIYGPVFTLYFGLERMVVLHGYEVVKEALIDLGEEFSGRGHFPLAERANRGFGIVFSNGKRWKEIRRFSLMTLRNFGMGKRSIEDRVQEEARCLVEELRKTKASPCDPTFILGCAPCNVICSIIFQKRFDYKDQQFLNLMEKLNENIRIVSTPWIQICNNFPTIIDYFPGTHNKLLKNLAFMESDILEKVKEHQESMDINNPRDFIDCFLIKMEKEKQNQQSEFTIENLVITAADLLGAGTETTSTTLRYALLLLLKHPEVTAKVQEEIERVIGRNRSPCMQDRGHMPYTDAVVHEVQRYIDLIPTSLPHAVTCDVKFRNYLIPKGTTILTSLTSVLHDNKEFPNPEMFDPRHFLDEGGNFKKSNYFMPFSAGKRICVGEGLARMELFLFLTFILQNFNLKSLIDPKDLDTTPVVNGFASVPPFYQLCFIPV
# Cytochrome P450 2C9 (Homo sapiens), sequence (P11712 whole entry, looked up): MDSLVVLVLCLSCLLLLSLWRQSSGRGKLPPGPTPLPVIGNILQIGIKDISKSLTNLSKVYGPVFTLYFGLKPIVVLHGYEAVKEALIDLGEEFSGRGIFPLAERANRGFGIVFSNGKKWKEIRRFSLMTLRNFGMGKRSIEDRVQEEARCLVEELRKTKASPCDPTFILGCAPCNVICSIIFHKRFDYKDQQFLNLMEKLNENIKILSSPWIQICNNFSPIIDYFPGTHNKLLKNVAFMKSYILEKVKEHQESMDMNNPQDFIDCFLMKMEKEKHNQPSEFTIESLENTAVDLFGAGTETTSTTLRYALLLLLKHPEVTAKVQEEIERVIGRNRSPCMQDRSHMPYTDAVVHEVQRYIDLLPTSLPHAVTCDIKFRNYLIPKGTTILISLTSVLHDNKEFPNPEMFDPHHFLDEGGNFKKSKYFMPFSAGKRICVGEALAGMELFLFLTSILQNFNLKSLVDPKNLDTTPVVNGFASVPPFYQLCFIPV
# Voltage-gated inwardly rectifying potassium channel KCNH2 (Homo sapiens), sequence (Q12809 whole entry, looked up): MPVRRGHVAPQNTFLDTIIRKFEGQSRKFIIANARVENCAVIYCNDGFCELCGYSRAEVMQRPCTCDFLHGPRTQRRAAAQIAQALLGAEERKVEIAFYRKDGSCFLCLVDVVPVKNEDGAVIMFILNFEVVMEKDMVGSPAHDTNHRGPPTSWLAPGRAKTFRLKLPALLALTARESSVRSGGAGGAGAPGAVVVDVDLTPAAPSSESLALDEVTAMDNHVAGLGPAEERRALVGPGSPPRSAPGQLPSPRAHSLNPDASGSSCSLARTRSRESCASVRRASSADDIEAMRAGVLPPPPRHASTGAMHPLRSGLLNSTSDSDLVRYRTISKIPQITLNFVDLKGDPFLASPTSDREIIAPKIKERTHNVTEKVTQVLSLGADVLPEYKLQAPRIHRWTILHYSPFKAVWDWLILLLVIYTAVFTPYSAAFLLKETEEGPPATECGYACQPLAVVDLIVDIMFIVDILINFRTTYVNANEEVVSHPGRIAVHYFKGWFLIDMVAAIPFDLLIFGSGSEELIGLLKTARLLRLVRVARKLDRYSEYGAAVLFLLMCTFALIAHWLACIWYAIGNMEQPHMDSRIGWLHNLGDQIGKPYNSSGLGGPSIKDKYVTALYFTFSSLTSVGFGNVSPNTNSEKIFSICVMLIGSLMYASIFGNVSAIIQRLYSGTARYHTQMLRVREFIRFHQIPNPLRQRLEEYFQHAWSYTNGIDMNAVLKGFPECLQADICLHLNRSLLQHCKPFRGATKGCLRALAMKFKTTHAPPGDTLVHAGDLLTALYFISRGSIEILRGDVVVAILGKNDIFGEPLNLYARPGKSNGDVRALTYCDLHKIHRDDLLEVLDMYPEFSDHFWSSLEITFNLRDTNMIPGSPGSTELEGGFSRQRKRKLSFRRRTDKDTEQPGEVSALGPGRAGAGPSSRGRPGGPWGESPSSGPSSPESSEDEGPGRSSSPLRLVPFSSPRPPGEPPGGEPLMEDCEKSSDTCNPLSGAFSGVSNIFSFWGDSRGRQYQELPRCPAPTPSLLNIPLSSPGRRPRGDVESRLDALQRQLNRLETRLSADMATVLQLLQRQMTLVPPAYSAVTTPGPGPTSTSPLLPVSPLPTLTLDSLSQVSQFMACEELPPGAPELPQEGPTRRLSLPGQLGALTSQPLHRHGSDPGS
structure (smiles),measurement,setting,value
OCCCCCCCl,Potency,[1],inactive
same,Potency,[2],inactive
same,Potency,[3],inactive
same,Potency,[4],inactive
same,Potency,[5],inactive
CC(C)(c1ccc(Oc2ccc3c(c2)C(=O)OC3=O)cc1)c1ccc(Oc2ccc3c(c2)C(=O)OC3=O)cc1,Potency,[1],inactive
same,Potency,[2],inactive
same,Potency,[3],70.6 µM (active)
same,Potency,[4],inactive
same,Potency,[5],inactive
CCC(C)N (configuration not stated),Potency,[1],inactive
same,Potency,[2],inactive
same,Potency,[3],inactive
same,Potency,[4],inactive
same,Potency,[5],inactive
Cc1nc([N+](=O)[O-])cn1-c1ccc([N+](=O)[O-])cc1,Potency,[1],inactive
same,Potency,[2],inactive
same,Potency,[3],inactive
same,Potency,[4],inactive
same,Potency,[5],inactive
CC(=O)/C=C/c1ccco1,Potency,[1],inactive
same,Potency,[2],inactive
same,Potency,[4],inactive
same,Potency,[5],inactive
CCOC(=O)CCc1ccccc1,Potency,[6],inactive
same,Potency,[2],inactive
same,Potency,[4],inactive
same,Potency,[5],inactive
CC(=O)OCC(=O)[C@@]1(O)[C@H](OC(C)=O)C[C@H]2[C@@H]3CCC4=CC(=O)C=C[C@]4(C)[C@@]3(F)[C@@H](O)C[C@@]21C,Potency,[1],inactive
same,Potency,[2],inactive
same,Potency,[4],inactive
O=C1OC(=O)c2cc(Oc3ccc4c(c3)C(=O)OC4=O)ccc21,Potency,[1],inactive
same,Potency,[2],inactive
same,Potency,[3],inactive
same,Potency,[4],inactive
same,Potency,[5],inactive
Nc1nc(=O)n([C@@H]2O[C@H](CO)[C@@H](O)[C@@H]2F)cc1I,Potency,[1],inactive
same,Potency,[2],inactive
same,Potency,[3],inactive
same,Potency,[4],inactive
same,Potency,[5],inactive
BrC/C=C/CBr,"activity change, negative = inhibition",[1],-2.14% [at 23.6 µM]
same,"activity change, negative = inhibition",[2],-9.58% [at 23.6 µM]
same,"activity change, negative = inhibition",[3],-13.1% [at 23.6 µM]
same,"activity change, negative = inhibition",[4],3.44% [at 15.8 µM]
same,"activity change, negative = inhibition",[5],0.976% [at 23.6 µM]
CC(=O)c1ccc(OCC(=O)N2CCCCC2)cc1,Potency,[6],inactive
same,Potency,[2],inactive
same,Potency,[4],inactive
same,Potency,[5],inactive
C=CCOc1cc(Cl)ccc1C(=O)NCCN(CC)CC,Potency,[1],6.92 µM (active)
same,Potency,[2],inactive
same,Potency,[3],2.57 µM (active)
same,Potency,[4],9.52 µM (active)
same,Potency,[5],17.4 µM (active)
CC1CCC(C(C)(C)S)C(=O)C1 (configuration not stated),Potency,[1],79.6 µM (active)
same,Potency,[2],39.9 µM (active)
same,Potency,[4],inactive
Oc1ccccc1Cc1ccccc1O,Potency,[1],10 µM (active)
same,Potency,[2],39.9 µM (active)
same,Potency,[4],inactive
CCCCCCCCCOCC1CO1 (configuration not stated),Potency,[1],52.2 µM (active)
same,Potency,[2],82.8 µM (active)
same,Potency,[4],inactive
O=[Si]=O,Potency,[1],inactive
same,Potency,[2],inactive
same,Potency,[3],inactive
same,Potency,[4],inactive
same,Potency,[5],inactive
CN(C1CCCCC1)S(=O)(=O)c1ccccc1N,Potency,[1],3.17 µM (active)
same,Potency,[2],6.33 µM (active)
same,Potency,[4],inactive
CCC(=O)OCCC(C)CCC=C(C)C (configuration not stated),Potency,[1],20 µM (active)
same,Potency,[2],25.2 µM (active)
same,Potency,[3],39.9 µM (active)
same,Potency,[4],inactive
same,Potency,[5],12.6 µM (active)
NS(=O)(=O)c1ccccc1OC(F)(F)F,Potency,[6],inactive
same,Potency,[2],inactive
same,Potency,[4],inactive
same,Potency,[5],inactive
CC(C)(C)NCCO,Potency,[1],inactive
same,Potency,[2],inactive
same,Potency,[3],39.9 µM (active)
same,Potency,[4],inactive
same,Potency,[5],inactive
CC(C)C(=O)Nc1cccc(C(F)(F)F)c1,Potency,[1],inactive
same,Potency,[2],inactive
same,Potency,[3],7.76 µM (active)
same,Potency,[4],inactive
same,Potency,[5],inactive
CC(C)COC(=O)/C=C/c1ccccc1,Potency,[6],inactive
same,Potency,[3],28.3 µM (active)
same,Potency,[5],inactive
CCCCCN(CCCOC)C(=O)C(CCC(=O)O)NC(=O)c1ccc(Cl)c(Cl)c1 (configuration not stated),Potency,[1],inactive
same,Potency,[2],13.8 µM (active)
same,Potency,[3],30.9 µM (active)
same,Potency,[4],inactive
same,Potency,[5],inactive
CCCCC(CC)CNC(=O)CC(C)OC(=O)CCC(=O)O (configuration not stated),Potency,[6],17.4 µM (active)
same,Potency,[3],inactive
same,Potency,[4],inactive
CO/N=C(/C(=O)N[C@@H]1C(=O)N2C(C(=O)O)=C(Cn3nnc(C)n3)CS[C@H]12)c1csc(N)n1,Potency,[1],inactive
same,Potency,[2],inactive
same,Potency,[3],inactive
same,Potency,[4],inactive
same,Potency,[5],inactive
CC(C)COC(=O)COc1ccc(Cl)cc1Cl,Potency,[1],56.3 µM (active)
same,Potency,[2],31.7 µM (active)
same,Potency,[3],20 µM (active)
same,Potency,[5],inactive
CCOc1ccc(NC(=O)OC(C)C)cc1OCC,Potency,[1],71 µM (active)
same,Potency,[2],inactive
same,Potency,[3],5.03 µM (active)
same,Potency,[4],inactive
same,Potency,[5],inactive
C=CCOC(=O)c1ccc(C(=O)OCC=C)c(C(=O)OCC=C)c1,Potency,[1],0.159 µM (active)
same,Potency,[2],0.399 µM (active)
same,Potency,[3],6.33 µM (active)
same,Potency,[4],inactive
same,Potency,[5],1.78 µM (active)
C=C(C)C(=O)OC1CC(C)CC(C)(C)C1 (configuration not stated),Potency,[1],inactive
same,Potency,[2],inactive
same,Potency,[3],31.7 µM (active)
same,Potency,[4],inactive
same,Potency,[5],inactive
CCN1CN(CC)CN(CC)C1,Potency,[1],inactive
same,Potency,[2],inactive
same,Potency,[3],inactive
same,Potency,[4],inactive
same,Potency,[5],inactive
CC(CC(=O)O)CC(C)(C)C (configuration not stated),Potency,[1],inactive
same,Potency,[2],inactive
same,Potency,[4],inactive
same,Potency,[5],inactive
CN[C@@H]1[C@@H](O)[C@@H](O[C@@H]2[C@H](O)[C@H](O[C@H]3OC(CN)=CC[C@H]3N)[C@@H](N)C[C@H]2N)OCC1(C)O (some centres not stated),Potency,[4],inactive
Cc1nc2ccccc2c(=O)o1,Potency,[4],inactive
same,Potency,[5],inactive
COc1ccc(NS(=O)(=O)c2ccc(N)cc2)nn1,Potency,[4],inactive
C=C(C)C(=O)OC,Potency,[2],inactive
same,Potency,[4],inactive
same,Potency,[5],inactive
CCN(Cc1cccc(S(=O)(=O)O)c1)c1ccccc1,Potency,[2],17.8 µM (active)
same,Potency,[3],inactive
same,Potency,[4],inactive
same,Potency,[5],inactive
CCCO,Potency,[2],inactive
same,Potency,[4],inactive
same,Potency,[5],inactive
Cc1ncc([N+](=O)[O-])n1CC(O)CCl (configuration not stated),Potency,[4],inactive
COCCOCCOCCOC,Potency,[1],inactive
same,Potency,[3],inactive
same,Potency,[4],inactive
same,Potency,[5],inactive
O=C(COCCOCCOCC(=O)Nc1c(I)cc(I)c(C(=O)O)c1I)Nc1c(I)cc(I)c(C(=O)O)c1I,Potency,[1],34.7 µM (active)
same,Potency,[2],inactive
same,Potency,[4],inactive
same,Potency,[5],inactive
C[C@H](CCC(=O)O)[C@H]1CC[C@H]2[C@@H]3[C@H](O)C[C@@H]4C[C@H](O)CC[C@]4(C)[C@H]3C[C@H](O)[C@]12C,Potency,[2],inactive
same,Potency,[3],inactive
same,Potency,[4],inactive
same,Potency,[5],inactive
O=S(=O)(O)c1cc(O)ccc1O,Potency,[4],inactive
CCC(C)(CCC(C)C)C(=O)[O-].CCC(C)(CCC(C)C)C(=O)[O-].[Zn+2] (configuration not stated),Potency,[1],17.8 µM (active)
same,Potency,[2],17.8 µM (active)
same,Potency,[4],inactive
same,Potency,[5],inactive
